Compound activity deposited in PubChem by National Center for Advancing Translational Sciences (NCATS).
Rango dissoc inh: prevents RanGTP from dissociating the Rango-importin beta complex; O95149+P62826; Biochemical FRET Rango-importin beta, RanGTP-induced dissociation; Potency, µM (top dose mostly 46.1 µM), for inactives: at the highest dose activity change, negative = inhibition; 0.071% of 340,000 active; AID 540253; calls by dose curve; also: % of control where 0% means no effect; nearly all actives have a fitted effect of over 45% in size
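FRET read at 45 min, room temperature: inhibitors block the CFP/YFP signal rise when RanGTP (0.6 uM Ran, 2 mM GTP, 0.2 uM RCC1) frees Rango (0.1 uM) from importin beta (0.25 uM). Pre-read after 5 min compound exposure flags interference.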
Rango complex inh: prevents formation of the Rango-importin beta complex. Q14974. Rango CFP/YFP FRET sensor + importin beta, 45 min. Potency, µM (titrated, usually from 92.2 µM), without a hit: at the top dose inhibition of complex formation. 0.031% of 340,000 active; calls by dose curve;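 also: 0% = DMSO wells and 100% = buffer wells lacking importin beta; nearly all actives have a fitted effect of over 15% in size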
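FRET biosensor (snurportin 1 IBB flanked by EYFP and cerulean), 50 nM, with compound 5 min, then 0.125 microM importin beta in PBS, 1 mM DTT, 0.02% Tween-20, 0.1% BSA. CFP/YFP ratio read after 45 min at room temperature; pre-read flags interference.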
TSG101-PTAP inh: blocks PTAP/TSG101 interaction to inhibit HIV-1 budding; AID 493005; Q99816; Potency, µM (top dose mostly 115 µM), for inactives: at the top dose activity change, negative = inhibition, most hits filed as inhibitors; Fluorescence polarization, FITC-PTAP peptide / Tsg101 binding; 340,000 tested, under 10 active; active = well fitted inhibition curve with a large enough effect in the main read-out, with a control signal flat, not every such curve was filed as active; inconclusive = small, poorly fitted or top-dose-only effect, or effect the other way, or a change in a side signal; inactive = no such curve, though single readings can be large or run the other way; also: % of control where 0% means no effect
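Tsg101 binding domain (10 uM final) was mixed with compound and a FITC-labeled PTAP peptide (50 nM final) in HEPES pH 7.5 buffer with NaCl, Tween 20, EDTA and TCEP; fluorescence polarization was read after 20 min at r.t.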
ClpP mod: qHTS Assay for Activators of ClpP; ATP-dependent Clp protease proteolytic subunit (Bacillus subtilis (strain 168)), P80244; purified B. subtilis ClpP, FRET peptide cleavage, 20 min; Potency, µM (highest dose often 57.5 µM), for inactives: at the highest dose activity change, negative = active; 1.9% of 340,000 active; AID 651965, 2013; active = well fitted falling curve with a large enough effect; inconclusive = small, poorly fitted or top-dose-only effect; inactive = no such curve, though single readings can be large or run the other way; also: the source files actives as falling curves though it sought activators and does not explain the sign; nearly all actives have a fitted effect of over 65% in size
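ClpP 10 microg/mL final, pH 8 Tris/KCl buffer with BSA, glycerol, Tween-20; compound pinned in; FRET-FV substrate; RT 20 min; Ex320/Em430; ΔFRET vs ADEP 5.8 microM, DMSO, no enzyme.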
TDP1 block: blocks human tyrosyl-DNA phosphodiesterase 1; Q9NUW8; recombinant TDP1, AlphaScreen DNA substrate cleavage; Potency, µM (top dose mostly 130 µM), inactives show at the top dose activity change, negative = inhibition, hits mostly inhibitors; 0.28% of 350,000 active; also: % is scaled to controls: 0 for no effect and ±100 for the full control effect; nearly all actives have a fitted effect of over 40% in size
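Enzyme-compound mixtures sat 15 min at room temperature, followed by a 5 min reaction with 15 nM final substrate and 10 min with AlphaScreen beads. Recombinant human Tdp1 was used at 1 nM final.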
12-LOX inh: blocks human arachidonate 12S-lipoxygenase | P18054 | purified 12hLO, xylenol orange hydroperoxide absorbance | Potency, µM (series often up to 108 µM), for inactives: top-dose activity change, negative = inhibition, hits mostly inhibitors | 1.1% of 580,000 active | AID 1671190; also: % is scaled to controls: 0 for no effect and ±100 for the full control effect
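Purified human 12hLO (150 nM final) in 25 mM Hepes, 0.01% Triton X-100, pH 7.0 was preincubated 15 min at room temperature with compound. Then 40 uM arachidonic acid was added, 30 min. Hydroperoxide was read by Fe-XO absorbance ratio 573/405 nm.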
ClpP validation: inhibits B. subtilis ClpP protease, hit validation. Potency, µM (series often up to 57.5 µM), for the others: at the highest dose activity change, negative = inhibition, most hits filed as inhibitors. AID 743245. shares compounds with ClpP mod. 40% of 470 active. purified B. subtilis ClpP, FRET-FV substrate cleavage, 20 min; also: % is scaled to controls: 0 for no effect and ±100 for the full control effect; nearly all actives have a fitted effect of over 70% in size
The depositor's hits bear a star; ? = inconclusive; / = not tested or not shown; [ ] = another dose, or the depositor's remark. Sampled rows, rich in hits. Any-hit rate of the full collection: about 2.4%. Unless noted, calls follow the shape of the dose curve; as a rule, active = well fitted curve in the direction sought with a large enough effect; inconclusive = small, poorly fitted or top-dose-only effect, or another doubt; inactive = no such curve, though single readings can be large; an effect the other way counts as inactive or inconclusive. Potency is read from the fitted curve at half-maximal effect.

SMILES	Rango dissoc inh	Rango complex inh	TSG101-PTAP inh	ClpP mod	TDP1 block	12-LOX inh	ClpP validation
CN(C)c1nc(-c2cccs2)cc(C(F)(F)F)c1C#N	?	?	-3%	/	/	0%	/
CCc1ccc(NC(=O)c2c(Cl)nc(C)c(Cl)c2C)cc1	3%	-4%	1%	43%	1%	9%	0%
O=C(Cc1ccccc1)Nc1ccc(-c2nnc(-c3ccco3)o2)cc1	9%	4%	-6%	8.9µM*	-5%	-7%	-21%
CCOc1ccccc1NC(=O)c1cc2ccccc2o1	/	/	/	53%	/	-3%	-14%
CN(C)CCOC1c2ccccc2CCc2ccc3ccccc3c21 (configuration not stated)	-2%	3%	0%	45%	/	-115%	0%
O=C1NC(c2ccco2)Nc2ccccc21 (configuration not stated)	-6%	1%	-4%	10µM*	5%	0%	24µM*
O=C(/C=C/Nc1ccccc1C(F)(F)F)c1ccc(Br)cc1	/	/	/	/	/	-8%	/
CCCNc1nc(C)cc(-c2cc(-c3ccccc3)on2)n1	-6%	-2%	-2%	?	1%	0%	/
CCCC(Oc1ccc(Br)cc1)c1nc2c3cc(OC)c(OC)cc3nc(=S)n2[nH]1 (configuration not stated)	5%	-2%	0%	-2%	5%	?	/
COc1ccc2c(c1)CN(C(=O)C1CCCC1)CC[C@H]1COC(=O)N21	/	/	/	/	/	-7%[176 µM]	/
Fc1ccc(-c2cc3nc(-c4ccccc4)cc(N4CCOCC4)n3n2)cc1	-24%	?	-3%	3.5µM*	2%	5%	34µM*
CSc1nsc(SCC(=O)Nc2ccc(Br)cn2)n1	14%	0%	-4%	68%	-2%	0%	0%
CCCc1cc(=O)oc2cc(C)cc(OC(C)C(=O)O)c12 (configuration not stated)	/	/	/	/	/	-16%	/
Nc1c(C(=O)NCCN2CCOCC2)c2nc3ccccc3nc2n1-c1cccc(F)c1	?	?	-16%	10µM*	1%	249%	22µM*
CCOc1ccccc1CNC(=O)c1cnc2sc(N3CCOCC3)nn2c1=O	/	/	/	2.8µM*	7%	-11%	0%
O=C(/C=C/c1ccccc1)OCC#CCOC(=O)/C=C/c1ccccc1	/	/	/	/	/	9%	/
Fc1ccc(-c2cnc(-c3cccs3)o2)cc1	11%	?	-4%	6.3µM*	-2%	6%	5.4µM*
COc1c(CNC(C)c2nnc3n2CCC3)c(C)nn1C (configuration not stated)	/	/	/	/	/	-2%	/
CC(C)COc1ccc(C(=O)Nc2cc(S(=O)(=O)N3CCOCC3)ccc2N2CCCC2)cc1	-14%	-2%	1%	47%	0%	35%	-11%
COc1ccc(-c2cc(C(F)(F)F)nc(-n3cc(Cl)cn3)n2)cc1	-11%	0%	-7%	4µM*	-2%	-18%	22µM*
C(=N\N=C\c1ccccc1)/c1ccccc1	-6%	4%	-1%	/	5%	-7%	/
Cc1nc(-c2ccc(Cl)cc2)sc1C1(C)CC(c2c(Cl)cccc2Cl)=NO1 (configuration not stated)	?	-1%	-4%	10µM*	-5%	1%	27µM*
CCCc1cc(=O)n2c(nc3ccccc32)[nH]1	-2%	?	1%	7.1µM*	6%	0%	14µM*
CCCNC(=O)c1cnc2sc(N3CCCCCC3)nn2c1=O	/	/	/	3.2µM*	5%	?	1%
CCCCCNC(=O)C(c1cccc2ccccc12)n1c(=O)c(-c2cc3ccccc3[nH]2)nc2ccccc21 (configuration not stated)	/	/	/	38%	/	?	7%
COC(=O)CCCNC(=O)c1cc(-c2ccncc2)nc2ccccc12	/	/	/	/	/	-26%	/
COc1ccc(NC2=CC(=O)CC(c3ccc(OC)cc3)C2)cc1 (configuration not stated)	/	/	/	/	/	-4%	/
CC1CCN(S(=O)(=O)c2ccc3nc(N4CCN(c5ccccc5)CC4)ccc3c2)CC1	17%	0%	-3%	?	2%	9%	/
